Laboratory results: PubChem BioAssay (EPA / NIEHS)
Inconclusive results are not listed. Calls of active or inactive are those of the source. How the source made its calls, unless noted: active means hit-call score of the fitted dose curve at least 0.9, where 1 is the maximum; inconclusive means response in the unintended direction; inactive means score below 0.9.

Columns and labels:
[1] = TOX21_p53_BLA_p2_viability: Viability Assessment in the Tox21 HCT-116 p53 Agonism Beta-lactamase Assay, Phase 2 (AID 2283591);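 further: actives lower the ATP signal meaning cytotoxicity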
How it was run: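 HCT116 p53-bla cells, 4000/well, dosed after 5 h plating (217-fold dilution of DMSO stocks) and incubated 16 h at 37C. Viability taken as cellular ATP by CellTiter-Glo luminescence after 30 min RT; signal loss marks cytotoxicity.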

[2] = target: Cellular tumor antigen p53 (Homo sapiens) (UniProt P04637); experiment: TOX21_p53_BLA_p2_ratio: Tox21 HCT-116 p53 Agonism Beta-lactamase Assay, Ratio, Phase 2 (AID 2283592)
How it was run: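 HCT-116 cells with p53-responsive beta-lactamase reporter, 4000 cells/well, preincubated 5 h, then compound in DMSO (217-fold dilution) for 16 h at 37C. CCF4-AM substrate 2 h at room temperature; 460/530 nm emission ratio fitted upward versus DMSO.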

[3] = TOX21_p53_BLA_p3_viability: Viability Assessment in the Tox21 HCT-116 p53 Agonism Beta-lactamase Assay, Phase 3 (AID 2283593)
How it was run: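 HCT116 cells, 4000/well, dosed 5 h after plating by pin transfer (217-fold dilution from DMSO stock) and incubated 16 h at 37C, 5% CO2. Viability read as ATP luminescence with CellTiter-Glo after 30 min at room temperature.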

[4] = target: Cellular tumor antigen p53 (Homo sapiens) (UniProt P04637); experiment: TOX21_p53_BLA_p3_ratio: Tox21 HCT-116 p53 Agonism Beta-lactamase Assay, Ratio, Phase 3 (AID 2283596)
How it was run: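 HCT116 p53-bla cells (4000/well) given compound in DMSO (217-fold dilution) after 5 h, incubated 16 h at 37C. CCF4-AM substrate 2 h at room temperature; 460/530 nm emission ratio, gain fitted against DMSO.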

[5] = TOX21_p53_BLA_p4_viability: Viability Assessment in the Tox21 HCT-116 p53 Agonism Beta-lactamase Assay, Phase 4 (AID 2283597);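 further: hits lower the luminescence signal meaning cytotoxicity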
How it was run: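 HCT-116 p53-bla cells, 4000/well, dosed after 5 h attachment and incubated 16 h at 37 °C, 5% CO2. Viability from CellTiter-Glo ATP luminescence after 30 min at room temperature, taken after the beta-lactamase read; loss of signal indicates cytotoxicity.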

[6] = target: Cellular tumor antigen p53 (Homo sapiens) (UniProt P04637); experiment: TOX21_p53_BLA_p5_ratio: Tox21 HCT-116 p53 Agonism Beta-lactamase Assay, Ratio, Phase 5 (AID 2283599)
How it was run: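 HCT-116 p53-bla cells (4000/well) plated 5 h, dosed with compound (217-fold DMSO dilution) for 16 h at 37 C; CCF4-AM substrate 2 h at room temperature. Activity is the 460/530 nm emission ratio (405 nm excitation), fitted in gain-of-signal direction versus DMSO.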

[7] = TOX21_p53_BLA_p5_viability: Viability Assessment in the Tox21 HCT-116 p53 Agonism Beta-lactamase Assay, Phase 5 (AID 2283600)
How it was run: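 HCT-116 p53 beta-lactamase reporter cells, 4000/well, were exposed to compound (pin transfer, 217-fold dilution) for 16 hours at 37C. Cellular ATP was read by CellTiter-Glo luminescence after 30 min at room temperature.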

[8] = target: Cellular tumor antigen p53 (Homo sapiens) (UniProt P04637); experiment: TOX21_p53_BLA_p4_ratio: Tox21 HCT-116 p53 Agonism Beta-lactamase Assay, Ratio, Phase 4 (AID 2283601)
How it was run: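 HCT-116 p53 beta-lactamase reporter cells (4000/well) preincubated 5 h, then compound (217-fold dilution of DMSO stock) for 16 h at 37C. CCF4-AM substrate added 2 h at room temperature; 460/530 nm emission ratio fitted upward versus DMSO.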

[9] = target: PGR (gene 5241) (UniProt P06401); experiment: TOX21_PR_BLA_Followup_Antagonist_ratio: Tox21 HEK293 Progesterone Receptor (PR) Antagonism Beta-lactamase Follow-Up Assay, Ratio (AID 2283934)
How it was run: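 PR-UAS-bla HEK293T cells, 3,000/well in 2% charcoal-stripped FBS, given compound plus 1nM R5020 agonist for 16 hr at 37C. Beta-lactamase FRET substrate 2 hours, ratio cleaved/uncleaved fluorescence; viability by CellTiter-Glo in same wells.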

[10] = TOX21_PR_BLA_Followup_Agonist_viability: Viability Assessment in the Tox21 HEK293 Progesterone Receptor (PR) Agonism Beta-lactamase Follow-Up Assay (AID 2283935);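 further: signal loss means lower viability so actives are cytotoxic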
How it was run: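 PR-UAS-bla HEK293T cells in 2% charcoal-stripped FBS medium, plated 6 hr before compound addition, exposed 16 hr at 37C. Viability read by CellTiter-Glo ATP luminescence after 30 min at room temperature, in the same wells as the beta-lactamase readout.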

[11] = TOX21_PR_BLA_Followup_Antagonist_viability: Viability Assessment in the Tox21 HEK293 Progesterone Receptor (PR) Antagonism Beta-lactamase Follow-Up Assay (AID 2283936);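 further: hits lower the luminescence signal meaning cytotoxicity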
How it was run: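 PR-UAS-bla HEK293T cells (3,000/well, 2% charcoal-stripped FBS) given compound plus R5020 agonist, 16 h at 37C. CellTiter-Glo added after bla read, 30 min at room temperature; luminescence loss indicates cytotoxicity.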

[12] = target: PGR (gene 5241) (UniProt P06401); experiment: TOX21_PR_LUC_Followup_Antagonist: Tox21 HEK293 Progesterone Receptor (PR) Antagonism Luciferase Follow-Up Assay (AID 2283938);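 further: curve fitted upward as signal gain over DMSO baseline despite antagonist label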
How it was run: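 HEK293-PR-A-luc cells, 3,000/well, preincubated 5 h at 37C before compound addition in DMSO; 16 h compound exposure at 37C. ONE-Glo luciferase luminescence read after 30 min at room temperature, fitted relative to DMSO baseline.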

[13] = TOX21_PR_LUC_Followup_Antagonist_viability: Viability Assessment in the Tox21 HEK293 Progesterone Receptor (PR) Antagonism Luciferase Follow-Up Assay (AID 2283940)
How it was run: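 HEK293-PR-A-luc cells kept in charcoal-stripped FBS medium were plated 5 h before compound addition, then exposed 16 h at 37C; viability read as cellular ATP by luciferase luminescence, loss of signal indicating cytotoxicity.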

[14] = CCTE_Harrill_HTTr_Viability_MCF7: CCTE's 6-hour Cell Viability Assessment for the High-Throughput Transcriptomics (HTTr) Platform, in MCF-7 cells cultured in DMEM + 10% fetal bovine serum, Harrill Lab (AID 2284010; active means hit-call score of the fitted dose curve at least 0.9, where 1 is the maximum; inactive means score below 0.9)
How it was run: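 MCF-7 cells in DMEM + 10% FBS, 384-well, exposed 6 h to an eight-point dilution series. Membrane integrity scored by high-content imaging of propidium iodide exclusion; bidirectional fit versus DMSO.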

[15] = CCTE_Harrill_HTTr_Apoptosis_MCF7: CCTE's 6-hour Apoptosis Assessment for the High-Throughput Transcriptomics (HTTr) Platform, in MCF-7 cells cultured in DMEM + 10% fetal bovine serum, Harrill Lab (AID 2284011; active means hit-call score of the fitted dose curve at least 0.9, where 1 is the maximum; inactive means score below 0.9)
How it was run: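 MCF-7 cells in DMEM + 10% FBS exposed 6 h to chemicals over an eight-point dilution series. Caspase-3/7 activation imaged by high-content CellEvent Green staining; fitted bidirectionally versus DMSO.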

[16] = CCTE_Harrill_HTTr_CellCount_MCF7: CCTE's Cell Proliferation Assessment for the High-Throughput Transcriptomics (HTTr) Platform, Harrill Lab (AID 2284012);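 further: intended direction is loss of nuclei count meaning fewer cells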
How it was run: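 MCF7 cells exposed 6 hours to an eight-point dilution series; Hoechst-stained nuclei counted by high-content imaging. Bidirectional curve fitting against DMSO baseline.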

[17] = target: PGR (gene 5241) (UniProt P06401); experiment: TOX21_PR_BLA_Followup_Agonist_ratio: Tox21 HEK293 Progesterone Receptor (PR) Agonism Beta-lactamase Follow-Up Assay, Ratio (AID 2283933)
How it was run: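 PR-UAS-bla HEK293T cells in medium with 2% charcoal-stripped FBS were dosed after 6 h plating and incubated 16 h at 37C. LiveBLAzer FRET substrate was added for 2 h at room temperature. Cleaved/uncleaved substrate ratio fitted against DMSO; CellTiter-Glo viability run in the same wells.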

[18] = target: PGR (gene 5241) (UniProt P06401); experiment: TOX21_PR_LUC_Followup_Agonist: Tox21 HEK293 Progesterone Receptor (PR) Agonism Luciferase Follow-Up Assay (AID 2283937; active means hit-call score of the fitted dose curve at least 0.9, where 1 is the maximum; inactive means score below 0.9)
How it was run: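 HEK293-PR-A-luc cells, conditioned 5 days in 10% charcoal-stripped FBS medium, seeded 3,000/well for 5 h, then compound-treated 16 h at 37C. ONE-Glo luminescence read after 30 min at room temperature; gain of signal versus DMSO.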

[19] = TOX21_PR_LUC_Followup_Agonist_viability: Viability Assessment in the Tox21 HEK293 Progesterone Receptor (PR) Agonism Luciferase Follow-Up Assay (AID 2283941);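 further: loss of signal means cytotoxicity so actives lower viability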
How it was run: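 HEK293-PR-A-luc cells, kept in 10% charcoal-stripped FBS medium, were treated with compounds for 16 h at 37C. Viability read as cellular ATP by luciferase-coupled luminescence; loss of signal indicates cytotoxicity.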

Measured: AC50

PGR (gene 5241), sequence (P06401 whole entry, looked up): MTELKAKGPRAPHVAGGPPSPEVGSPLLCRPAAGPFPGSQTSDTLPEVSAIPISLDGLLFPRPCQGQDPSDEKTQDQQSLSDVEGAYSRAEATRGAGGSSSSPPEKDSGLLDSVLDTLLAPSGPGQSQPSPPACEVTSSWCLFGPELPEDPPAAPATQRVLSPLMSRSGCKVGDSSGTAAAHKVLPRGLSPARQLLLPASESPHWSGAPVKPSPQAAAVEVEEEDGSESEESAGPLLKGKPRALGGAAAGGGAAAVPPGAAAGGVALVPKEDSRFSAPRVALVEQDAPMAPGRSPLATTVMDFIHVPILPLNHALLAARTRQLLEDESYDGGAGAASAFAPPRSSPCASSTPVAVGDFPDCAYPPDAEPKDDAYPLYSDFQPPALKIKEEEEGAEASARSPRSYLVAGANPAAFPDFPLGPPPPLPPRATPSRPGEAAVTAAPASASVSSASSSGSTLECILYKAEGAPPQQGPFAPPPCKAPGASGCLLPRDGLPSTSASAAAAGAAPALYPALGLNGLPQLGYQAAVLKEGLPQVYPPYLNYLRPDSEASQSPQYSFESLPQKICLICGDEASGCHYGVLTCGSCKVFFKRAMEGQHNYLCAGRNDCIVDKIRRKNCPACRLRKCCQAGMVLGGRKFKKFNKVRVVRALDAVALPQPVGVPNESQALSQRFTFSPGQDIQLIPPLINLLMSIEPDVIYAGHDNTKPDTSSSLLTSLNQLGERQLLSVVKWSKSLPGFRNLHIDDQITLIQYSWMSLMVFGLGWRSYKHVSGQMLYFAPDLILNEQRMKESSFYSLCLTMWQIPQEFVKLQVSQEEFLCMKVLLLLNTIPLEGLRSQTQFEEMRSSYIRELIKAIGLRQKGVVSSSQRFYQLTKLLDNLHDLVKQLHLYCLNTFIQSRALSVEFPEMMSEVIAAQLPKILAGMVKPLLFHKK
Cellular tumor antigen p53 (Homo sapiens), sequence (P04637 whole entry, looked up): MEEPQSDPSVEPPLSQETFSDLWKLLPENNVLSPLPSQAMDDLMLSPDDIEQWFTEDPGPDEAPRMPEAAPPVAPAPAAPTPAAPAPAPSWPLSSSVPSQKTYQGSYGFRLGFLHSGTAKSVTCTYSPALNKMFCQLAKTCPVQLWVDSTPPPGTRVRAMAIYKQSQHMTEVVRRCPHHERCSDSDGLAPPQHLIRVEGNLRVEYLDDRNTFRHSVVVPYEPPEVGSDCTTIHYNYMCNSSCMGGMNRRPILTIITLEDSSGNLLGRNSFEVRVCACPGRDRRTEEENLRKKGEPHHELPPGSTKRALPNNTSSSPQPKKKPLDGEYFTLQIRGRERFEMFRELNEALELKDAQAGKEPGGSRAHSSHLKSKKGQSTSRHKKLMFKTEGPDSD

COc1cccc2c1[C@@H]1CN(CCCCn3c(=O)[nH]c4c(sc5ncc(-c6ccccc6)nc54)c3=O)C[C@@H]1CO2
inactive: [2] | [3] | [4] | [6] | [7] | [8]
active: [1] 39.8 µM | [5] 43.3 µM

O=C1Nc2ccc(Cl)cc2[C@@](C#CC2CC2)(C(F)(F)F)O1
active: [1] 37.1 µM | [5] 36.3 µM | [6] 36.7 µM | [7] 38.3 µM | [8] 43.5 µM | [9] 17 µM
not listed: [17] | [18] | [19]
inactive: all other assays above

CC(C)=CCC1C(=O)N(c2ccccc2)N(c2ccccc2)C1=O
inactive: [8]
active: [1] 32.6 µM | [2] 7.19 µM | [3] 34.3 µM | [4] 10.2 µM | [5] 33.5 µM | [6] 7.67 µM | [7] 42.1 µM

COC(=O)C1=C(C)NC(COC(N)=O)=C(C(=O)OC(C)C)C1c1cccc(Cl)c1Cl (stereo not drawn)
active: [2] 33.5 µM | [5] 35.2 µM | [6] 25.5 µM | [8] 28.8 µM | [17] 23 µM | [12] 7.88 µM
not listed: [14] | [15] | [16]
inactive: all other assays above
